Drawing on PubChem BioAssay (NCATS), this text covers Potency for 28 compounds.

Test [1] addresses Calcium and integrin-binding protein 1 (Homo sapiens) (UniProt Q99828). Description: Primary qHTS for Identification of Calcium Integrin Binding Protein 1 (CIB1) Competitor (AID 1508620).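 Note: GST tagged CIB1 binding a fluorescein labelled alphaIIb integrin peptide tracer; top concentration of the series differs between compounds.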 In a few lines:
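CIB1-GST (1 uM final) and compound incubated 15 min at room temperature before adding FITC-alphaIIb peptide tracer (100 nM final). Competition for binding read by fluorescence polarization (ex 480, em 540) after another 15 min at room temperature.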

In test [2] the target is Cytochrome P450 2D6 (Homo sapiens) (UniProt P10635). The experiment in a line: Cytochrome P450 family 2 subfamily D member 6 (CYP2D6) small molecule antagonists: luciferase biochemical (cell-free) qHTS assay (AID 1645840; active = well fitted curve in the direction sought with a large enough effect in the repeat runs; an effect the other way counts as inactive or inconclusive; note: nearly all actives have a fitted effect of over 55% in size; note: potency is the fitted concentration of half-maximal effect). In a few lines: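 P450-Glo CYP2D6 system: proluciferin substrate converted by enzyme to luciferin, read by luminescence proportional to activity. Enzyme-substrate mix with compound 10 min at room temperature, then NADPH regeneration 1 h before detection reagent.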
Sequence of Cytochrome P450 2D6 (Homo sapiens) (P10635 whole entry, looked up): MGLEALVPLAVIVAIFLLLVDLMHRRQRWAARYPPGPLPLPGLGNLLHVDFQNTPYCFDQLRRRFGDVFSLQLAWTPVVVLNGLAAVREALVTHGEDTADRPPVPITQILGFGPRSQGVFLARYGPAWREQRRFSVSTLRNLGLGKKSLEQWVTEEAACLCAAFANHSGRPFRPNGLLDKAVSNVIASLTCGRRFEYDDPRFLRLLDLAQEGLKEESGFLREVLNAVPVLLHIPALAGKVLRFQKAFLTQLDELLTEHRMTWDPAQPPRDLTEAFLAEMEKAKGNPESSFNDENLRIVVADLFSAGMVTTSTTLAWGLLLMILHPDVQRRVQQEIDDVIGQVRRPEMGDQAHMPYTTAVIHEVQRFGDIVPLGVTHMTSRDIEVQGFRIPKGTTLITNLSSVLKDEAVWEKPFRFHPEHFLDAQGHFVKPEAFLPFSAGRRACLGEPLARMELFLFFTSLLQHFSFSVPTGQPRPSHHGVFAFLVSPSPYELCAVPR
(qHTS replaces the single test concentration by a dilution series.)

Test [3] is described as follows: Primary qHTS for small molecule stabilizers of the endoplasmic reticulum resident proteome: Secreted ER Calcium Modulated Protein (SERCaMP) assay (AID 1508630). In a few lines:
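The SH-SY5Y reporter protocol was run at 3 concentrations up to 38.3 uM (primary) or 11 concentrations (follow-up): 16 h compound, 100 nM thapsigargin for 4 h, then extracellular luciferase luminescence.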

The nature of test [4]: Primary qHTS for inhibitors of nuclear receptor binding SET domain protein 2 (NSD2) in an isogenic RCH-ACV NSD2 p.E1099K mutant (9B) (AID 1645876). Note: nearly all actives have a fitted effect of over 70% in size. Note: potency is the fitted concentration of half-maximal effect.
Test [5] in a line: Primary qHTS for inhibitors of nuclear receptor binding SET domain protein 2 (NSD2) in an RCH-ACV wild type WT cells (2C) (AID 1645877). Note: nearly all actives have a fitted effect of over 70% in size. Note: potency is the fitted concentration of half-maximal effect.
Test [6] has as its target Cytochrome P450 2C9 (Homo sapiens) (UniProt P11712). The experiment in a line: Cytochrome P450 family 2 subfamily C member 9 (CYP2C9) small molecule antagonists: luciferase biochemical (cell-free) qHTS assay (AID 1645842; active = well fitted curve in the direction sought with a large enough effect in the repeat runs; an effect the other way counts as inactive or inconclusive; note: nearly all actives have a fitted effect of over 55% in size; note: potency is the fitted concentration of half-maximal effect). Put shortly:
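P450-Glo CYP2C9 system: proluciferin substrate with enzyme in mix containing 0.4% BSA, 10 min at room temperature, then NADPH regeneration solution added and incubated 1 h at 37C. Detection reagent stopped reaction; luminescence read after 20 min as RLU.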

In test [7] the target is Rap guanine nucleotide exchange factor 3 (Homo sapiens) (UniProt O95398). The experiment in a line: Confirmatory qHTS for antagonist of cAMP-regulated guanine nucleotide exchange factor 3 (EPAC1) (AID 1645880). Note: potency is the fitted concentration of half-maximal effect; nearly all actives have a fitted effect of over 55% in size. In a few lines: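 Released BODIPY-GDP fluoresces less than Rap1-bound BODIPY-GDP; the signal is followed at 480/540 nm at 5-min intervals over 30 min, after 5 min at room temperature. Reactions contain 100 nM EPAC1, 250 nM RAP1B-BODIPY-GDP and 50 uM GDP; results are normalized to ATA and DMSO.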
Sequence of Rap guanine nucleotide exchange factor 3 (Homo sapiens) (O95398 whole entry, looked up): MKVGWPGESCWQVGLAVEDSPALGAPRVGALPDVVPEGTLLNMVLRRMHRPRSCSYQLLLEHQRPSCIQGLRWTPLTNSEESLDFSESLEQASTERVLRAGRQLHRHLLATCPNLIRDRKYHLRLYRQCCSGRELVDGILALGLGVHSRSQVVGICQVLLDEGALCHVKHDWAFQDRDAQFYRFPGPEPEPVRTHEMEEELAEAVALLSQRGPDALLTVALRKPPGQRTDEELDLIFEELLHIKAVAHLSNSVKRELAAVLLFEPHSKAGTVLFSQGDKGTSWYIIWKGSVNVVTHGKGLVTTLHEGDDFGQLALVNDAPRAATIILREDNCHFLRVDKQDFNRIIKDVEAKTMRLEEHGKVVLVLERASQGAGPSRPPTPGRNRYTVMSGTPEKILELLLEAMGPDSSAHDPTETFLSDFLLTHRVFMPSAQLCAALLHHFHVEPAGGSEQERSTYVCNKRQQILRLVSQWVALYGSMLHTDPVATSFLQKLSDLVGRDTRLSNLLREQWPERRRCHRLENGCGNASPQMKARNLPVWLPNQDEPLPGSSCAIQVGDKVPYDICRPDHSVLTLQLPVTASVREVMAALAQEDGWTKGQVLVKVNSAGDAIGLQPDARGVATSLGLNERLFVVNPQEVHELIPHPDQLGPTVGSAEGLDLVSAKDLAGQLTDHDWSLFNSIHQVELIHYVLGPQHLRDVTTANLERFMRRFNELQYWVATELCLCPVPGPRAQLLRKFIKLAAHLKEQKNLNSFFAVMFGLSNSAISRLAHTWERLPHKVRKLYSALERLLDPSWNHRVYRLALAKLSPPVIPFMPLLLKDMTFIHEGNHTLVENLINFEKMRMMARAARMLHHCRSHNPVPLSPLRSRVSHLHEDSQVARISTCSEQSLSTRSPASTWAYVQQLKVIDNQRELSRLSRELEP

The target is the same in test [8]. Description: Confirmatory qHTS for agonist of cAMP-regulated guanine nucleotide exchange factor 3 (EPAC1) (AID 1645881).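 Note: EPAC1 catalysed release of BODIPY-GDP from Rap1B seen as fluorescence loss; nearly all actives have a fitted effect of over 75% in size.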

“And” between values parts separate entries of the source, which are not always exact repeats. Equal entries are not always repeated. Inconclusive results are not listed. The source made the active and inactive calls. Unless noted, calls come from the whole dose curve; as a rule, active = well fitted curve in the direction sought with a large enough effect; inconclusive = small, poorly fitted or top-dose-only effect, or another doubt; inactive = no such curve, though single readings can be large; an effect the other way counts as inactive or inconclusive.

Sequence of Calcium and integrin-binding protein 1 (Homo sapiens) (Q99828 whole entry, looked up): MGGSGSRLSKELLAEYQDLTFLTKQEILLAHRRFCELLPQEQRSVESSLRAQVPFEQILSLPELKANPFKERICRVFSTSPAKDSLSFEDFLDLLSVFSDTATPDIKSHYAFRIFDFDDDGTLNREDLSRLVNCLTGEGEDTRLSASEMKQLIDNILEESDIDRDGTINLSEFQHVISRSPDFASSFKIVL
Sequence of Cytochrome P450 2C9 (Homo sapiens) (P11712 whole entry, looked up): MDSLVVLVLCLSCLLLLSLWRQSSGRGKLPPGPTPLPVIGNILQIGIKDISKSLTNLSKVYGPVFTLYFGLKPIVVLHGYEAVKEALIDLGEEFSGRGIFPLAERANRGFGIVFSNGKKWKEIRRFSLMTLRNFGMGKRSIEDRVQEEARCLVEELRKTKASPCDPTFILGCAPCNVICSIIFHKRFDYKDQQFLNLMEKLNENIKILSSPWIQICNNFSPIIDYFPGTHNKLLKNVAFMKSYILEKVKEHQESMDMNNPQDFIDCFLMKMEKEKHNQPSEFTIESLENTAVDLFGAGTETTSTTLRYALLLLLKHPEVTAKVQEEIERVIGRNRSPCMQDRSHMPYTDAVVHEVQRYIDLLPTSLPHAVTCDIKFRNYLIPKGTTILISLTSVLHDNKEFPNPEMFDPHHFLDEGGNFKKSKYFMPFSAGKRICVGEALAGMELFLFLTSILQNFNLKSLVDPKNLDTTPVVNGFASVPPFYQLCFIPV

In the case of `CC1CCN(c2cc(N3CCN(C)CC3)ccc2NC(=O)c2cc(C#N)c[nH]2)CC1`, the Potency result in test [1] is “inactive”. In addition, the Potency in test [2] is 1.2 µM (active).
Regarding `CCC[C@H](Nc1nc(-c2ccc(NC(=O)NCC)c(OC)c2)ncc1C)c1cccnc1`, the Potency entry in test [1] and in test [3] was “inactive” each time. For the same compound, the values for the Potency in test [4] and in test [5] were 0.0263 µM (active) and 0.0372 µM (active), respectively.
With `COc1cc([C@@H]2c3cc4c(cc3[C@@H](O[C@@H]3O[C@@H]5CO[C@@H](C)O[C@@H]5[C@H](O)[C@@H]3O)[C@H]3COC(=O)[C@H]23)OCO4)cc(OC)c1O`, the Potency result in test [1] and in test [3] was “inactive” each time. The values for the Potency in test [4] and in test [5] were 0.263 µM (active) and 0.235 µM (active), respectively.
Take `CC1CNc2c(cccc2S(=O)(=O)N[C@@H](CCCN=C(N)N)C(=O)N2CC[C@@H](C)C[C@@H]2C(=O)O)C1` (some centres undefined): the Potency result in test [1], in test [3], in test [4] and in test [5] was “inactive” in each case.
Regarding `Cc1cccc2c1CC[C@H](CN1CCC(c3c(Cl)cccc3Cl)CC1)C[C@@H]2O`, in test [1], the Potency result is “inactive”. Further, the Potency in test [2] was 2.13 µM (active); in test [6], 9.52 µM (active); in test [4], 10.3 µM (active); in test [5], 7.28 µM (active).
`CCOc1ccccc1N=Nc1c(C)[nH]n(-c2nc(-c3ccccc3)cs2)c1=O`: the Potency result in test [1], in test [3], in test [4] and in test [5] was “inactive” each time.
As for `O=C1CN2Cc3c(ccc(Cl)c3Cl)N=C2N1`, the Potency entry in test [1], in test [3], in test [4] and in test [5] was “inactive” each time.
`Cc1cn([C@@H]2C[C@@H](O)[C@H](CO)O2)c(=O)[nH]c1=O`: the Potency entry in test [1], in test [2], in test [6], in test [4] and in test [5] was “inactive” throughout.
Turning to `O=c1cc(-c2ccc(O)c(O)c2)oc2cc(O)cc(O)c12`, the Potency entry in test [1], in test [3] and in test [8] was “inactive” each time. In addition, the Potency in test [4] is 10.5 µM (active); in test [5], 9.34 µM (active); in test [7], 6.27 µM (active) and 5.77 µM (active) and 7.57 µM (active).
On to `c1ccc(CNc2nc(N3CCOc4ccccc43)nc3c2CCCC3)cc1`, for which the Potency result in test [1] was “inactive”. In addition, the Potency in test [2] is 3.01 µM (active); in test [6], 1.9 µM (active).
For `COc1ccc(C=CC(=O)Nc2ccccc2C(=O)O)cc1OC`, in that order: “inactive”, “inactive” and 16.9 µM (active).
With `C[C@@H]1CCO[C@H]2Cn3cc(C(=O)NCc4ccc(F)cc4F)c(=O)c(O)c3C(=O)N12`, the Potency entry in test [1], in test [2] and in test [6] was “inactive” in each case. The Potency in test [4] is 20.5 µM (active).
Consider `C[C@]12CC[C@@H]3c4ccc(O)cc4CC[C@H]3[C@H]1[C@@H](O)[C@@H](O)[C@H]2O`, for which the Potency entry in test [1], in test [3] and in test [5] was “inactive” each time.
In the case of `Cc1ccc(NC(=O)c2cccc(N(C)C)c2)cc1NC(=O)c1ccc(O)cc1`, the Potency entry in test [1] is “inactive”. Further, the Potency in test [6] is 7.56 µM (active).
On to `N#CC(c1ccnc(NCCc2cccnc2)n1)c1nc2ccccc2s1` (centres undefined), for which the Potency result in test [1] is “inactive”. In addition, the Potency in test [4] and in test [5] was 14.8 µM (active) in each case.
On to `CN(C)N=Nc1nc[nH]c1C(N)=O`, for which, in test [1], the Potency entry was “inactive”. In addition, the Potency is 2.95 µM (active) in test [4] and 3.72 µM (active) in test [5].
`CN(C)S(=O)(=O)c1ccc2c(c1)C(=Cc1cc3c([nH]1)CCCC3)C(=O)N2`: the Potency result in test [1] was “inactive”. The Potency in test [5] is 2.95 µM (active).
In the case of `Cc1cc(NC(=O)Nc2ccc(N(C)C)cc2)c2cc(F)cc(F)c2n1`, the Potency result in test [1] and in test [4] was “inactive” each time.
As to `Cc1ccc2c(c1)C(=O)[C@]1(O)CCN(c3ccccc3)C1=N2`, the Potency result in test [1] was “inactive”. In addition, in test [5], the Potency is 23 µM (active).
Turning to `COc1ccc2c(c1)c(C1=C(c3c[nH]c4ccccc34)C(=O)NC1=O)cn2CCCN(C)C`, the Potency entry in test [1] is “inactive”. For the same compound, the Potency was 7.42 µM (active) in test [4] and 6.61 µM (active) in test [5].
Take `CCCCC(F)(F)[C@@]1(O)CC[C@H]2[C@H](CC(=O)[C@@H]2CCCCCCC(=O)O)O1`: the Potency result in test [1] and in test [5] was “inactive” each time.
In the case of `O=C(NCCCCN1CCOCC1)c1cc2ccccc2o1`, the Potency result in test [1], in test [4] and in test [5] was “inactive” each time.
As for `Cc1c(-c2cccc3c(CCCOc4cccc5ccccc45)c(C(=O)O)n(Cc4cccnc4)c23)c(COc2ccc(N3CCN([S+](=O)([O-])N(C)C)CC3)cc2)nn1C`, in test [3], the Potency result was “inactive”.
As to `Cc1cc(OCCCS(C)(=O)=O)cc(C)c1-c1cccc(COc2ccc3c(c2)OC[C@H]3CC(=O)O)c1`, the Potency entry in test [1] was “inactive”. The Potency in test [6] was 21.3 µM (active).
For `O=C(Nc1ncc(SCCN2CCCC2)s1)[C@]1(c2ccc(S(=O)(=O)C3CC3)cc2)C[C@@H]1C1CCCCC1`, in test [1], the Potency entry is “inactive”. The Potency in test [4] was 20.6 µM (active); in test [5], 14.6 µM (active).
With `CC1=C(C(=O)Nc2cc3cn[nH]c3cc2F)C(c2ccc(C(F)(F)F)cc2)CC(=O)N1` (centres undefined), the Potency result in test [1] is “inactive”. In test [6], the Potency is 19 µM (active).
The matching figures for `CNc1nc(Nc2ccc(C(=O)N3CCOCC3)cc2OC)ncc1Cl`: “inactive” and “inactive”.
For `COc1ccc(-c2cc(=O)c3c(O)cc(O[C@@H]4O[C@H](CO[C@@H]5O[C@@H](C)[C@H](O)[C@@H](O)[C@@H]5O)[C@@H](O)[C@H](O)[C@@H]4O)cc3o2)cc1O`, the Potency result in test [3] was “inactive”.
